Common to all, as to assay: PBM; 200 nM protein, PBS
Details in all cases: dsDNA, one strand shown

For test [1], the target named is HOXB9 (Homo sapiens, UniProt P17482 171-250, T197M).
Test [2] addresses HOXC9 (Homo sapiens, UniProt P31274 178-260, K195R).
Test [3] has as its target HOXB9 (Homo sapiens, UniProt P17482 171-250).
The target of test [4] is HOXC9 (Homo sapiens, UniProt P31274 178-260).
In test [5] the target is ALX1 (Homo sapiens, UniProt Q15699 118-204, L144V).
Test [6] has as its target HOXD13 (Homo sapiens, UniProt P35453 263-343, T313R).
Test [7] addresses HOXC9 (Homo sapiens, UniProt P31274 178-260, R193K).
The target in test [8] is ALX1 (Homo sapiens, UniProt Q15699 118-204, L144R).
Sequence of ALX1 (Homo sapiens, UniProt Q15699 118-204, L144R) (Q15699 118-204 L144R): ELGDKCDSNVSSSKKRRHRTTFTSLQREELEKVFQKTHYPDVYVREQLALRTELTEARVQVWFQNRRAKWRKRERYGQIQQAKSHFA
In test [9] the target is HOXD13 (Homo sapiens, UniProt P35453 263-343).
Sequence of HOXD13 (Homo sapiens, UniProt P35453 263-343) (P35453 263-343): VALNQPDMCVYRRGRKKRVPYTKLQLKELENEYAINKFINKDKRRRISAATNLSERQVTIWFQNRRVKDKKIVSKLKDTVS
Test [10] addresses HOXC10 (Homo sapiens, UniProt Q9NYD6 254-340, K271E).
Test [11] has as its target HOXD13 (Homo sapiens, UniProt P35453 263-343, T313A).
Test [12] has as its target HOXB9 (Homo sapiens, UniProt P17482 171-250, R186Q).
The target in test [13] is HOXC9 (Homo sapiens, UniProt P31274 178-260, R222W).
Sequence of HOXC9 (Homo sapiens, UniProt P31274 178-260, R222W) (P31274 178-260 R222W): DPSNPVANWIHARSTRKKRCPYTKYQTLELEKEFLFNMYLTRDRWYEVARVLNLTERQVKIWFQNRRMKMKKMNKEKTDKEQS
Test [14] concerns the target ALX1 (Homo sapiens, UniProt Q15699 118-204).
Test [15] deals with HOXC10 (Homo sapiens, UniProt Q9NYD6 254-340).
Sequence of HOXC10 (Homo sapiens, UniProt Q9NYD6 254-340) (Q9NYD6 254-340): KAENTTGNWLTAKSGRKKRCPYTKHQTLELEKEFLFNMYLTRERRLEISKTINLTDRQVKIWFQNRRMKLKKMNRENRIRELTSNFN
For test [16], the target named is HOXA2 (Homo sapiens, UniProt O43364 129-215, R185T).
Sequence of HOXA2 (Homo sapiens, UniProt O43364 129-215, R185T) (O43364 129-215 R185T): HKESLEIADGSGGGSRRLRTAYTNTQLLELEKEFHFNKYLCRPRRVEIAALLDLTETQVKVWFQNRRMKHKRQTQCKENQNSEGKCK
The target in test [17] is HOXA2 (Homo sapiens, UniProt O43364 129-215, R185K).
Sequence of HOXA2 (Homo sapiens, UniProt O43364 129-215, R185K) (O43364 129-215 R185K): as the sequence (O43364 129-215 R185T) above, with T57K counted along it
In test [18] the target is HOXA2 (Homo sapiens, UniProt O43364 129-215, Y150S).
Sequence of HOXA2 (Homo sapiens, UniProt O43364 129-215, Y150S) (O43364 129-215 Y150S): as the sequence (O43364 129-215 R185T) above, with Y22S, T57R counted along it
The target of test [19] is HOXA2 (Homo sapiens, UniProt O43364 129-215).
Sequence of HOXA2 (Homo sapiens, UniProt O43364 129-215) (O43364 129-215): as the sequence (O43364 129-215 R185T) above, with T57R counted along it

Sequence of HOXC9 (Homo sapiens, UniProt P31274 178-260) (P31274 178-260): as the sequence (P31274 178-260 R222W) above, with W45R counted along it
Sequence of HOXC10 (Homo sapiens, UniProt Q9NYD6 254-340, K271E) (Q9NYD6 254-340 K271E): as the sequence (Q9NYD6 254-340) above, with K18E counted along it
Sequence of HOXD13 (Homo sapiens, UniProt P35453 263-343, T313A) (P35453 263-343 T313A): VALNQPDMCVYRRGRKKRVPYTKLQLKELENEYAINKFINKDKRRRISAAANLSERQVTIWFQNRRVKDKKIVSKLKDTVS
Sequence of HOXB9 (Homo sapiens, UniProt P17482 171-250, T197M) (P17482 171-250 T197M): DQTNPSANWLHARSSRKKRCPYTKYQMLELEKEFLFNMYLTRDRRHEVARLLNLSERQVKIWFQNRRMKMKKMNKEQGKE
Sequence of HOXB9 (Homo sapiens, UniProt P17482 171-250) (P17482 171-250): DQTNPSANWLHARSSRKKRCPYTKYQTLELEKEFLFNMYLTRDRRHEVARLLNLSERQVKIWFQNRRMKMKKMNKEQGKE
Sequence of HOXB9 (Homo sapiens, UniProt P17482 171-250, R186Q) (P17482 171-250 R186Q): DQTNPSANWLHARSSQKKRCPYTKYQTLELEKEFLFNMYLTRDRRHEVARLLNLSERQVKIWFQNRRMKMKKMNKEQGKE
Sequence of HOXC9 (Homo sapiens, UniProt P31274 178-260, R193K) (P31274 178-260 R193K): as the sequence (P31274 178-260 R222W) above, with R16K, W45R counted along it
Sequence of HOXC9 (Homo sapiens, UniProt P31274 178-260, K195R) (P31274 178-260 K195R): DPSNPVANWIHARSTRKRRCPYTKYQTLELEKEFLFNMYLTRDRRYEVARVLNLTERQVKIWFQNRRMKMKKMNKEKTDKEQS
Sequence of HOXD13 (Homo sapiens, UniProt P35453 263-343, T313R) (P35453 263-343 T313R): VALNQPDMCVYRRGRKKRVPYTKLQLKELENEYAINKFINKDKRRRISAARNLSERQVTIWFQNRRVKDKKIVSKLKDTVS
Sequence of ALX1 (Homo sapiens, UniProt Q15699 118-204) (Q15699 118-204): as the sequence (Q15699 118-204 L144R) above, with R27L counted along it
Sequence of ALX1 (Homo sapiens, UniProt Q15699 118-204, L144V) (Q15699 118-204 L144V): as the sequence (Q15699 118-204 L144R) above, with R27V counted along it

For the sequence CTATTAAA, the binding signal was 9.97 upbm affinity estimate (log intensity, higher = more binding, comparable within an allelic series) in test [1]; 12.6 upbm affinity estimate (log intensity, higher = more binding, comparable within an allelic series) in [2]; 11.9 upbm affinity estimate (log intensity, higher = more binding, comparable within an allelic series) in test [3]; 12.8 upbm affinity estimate (log intensity, higher = more binding, comparable within an allelic series) in test [4]; 9.79 upbm affinity estimate (log intensity, higher = more binding, comparable within an allelic series) in [5]; 11 upbm affinity estimate (log intensity, higher = more binding, comparable within an allelic series) in test [6]. The binding signal was 12.7 upbm affinity estimate (log intensity, higher = more binding, comparable within an allelic series) in [7]; 9.81 upbm affinity estimate (log intensity, higher = more binding, comparable within an allelic series) in test [8]; 12 upbm affinity estimate (log intensity, higher = more binding, comparable within an allelic series) in test [9]; 11.8 upbm affinity estimate (log intensity, higher = more binding, comparable within an allelic series) in [10]; 11.9 upbm affinity estimate (log intensity, higher = more binding, comparable within an allelic series) in test [11]; 11.6 upbm affinity estimate (log intensity, higher = more binding, comparable within an allelic series) in test [12]. Also, the binding signal in [13] was 11.1 upbm affinity estimate (log intensity, higher = more binding, comparable within an allelic series); in test [14], 10.3 upbm affinity estimate (log intensity, higher = more binding, comparable within an allelic series).

Regarding GTTTATTA, the binding signal in test [1] was 9.87 upbm affinity estimate (log intensity, higher = more binding, comparable within an allelic series); in [2] it was 12.6 upbm affinity estimate (log intensity, higher = more binding, comparable within an allelic series); in test [15], 12.4 upbm affinity estimate (log intensity, higher = more binding, comparable within an allelic series); in [3], 11.7 upbm affinity estimate (log intensity, higher = more binding, comparable within an allelic series); in test [4], 12.6 upbm affinity estimate (log intensity, higher = more binding, comparable within an allelic series); in [6] it was 11 upbm affinity estimate (log intensity, higher = more binding, comparable within an allelic series). Further, the binding signal in test [7] was 12.6 upbm affinity estimate (log intensity, higher = more binding, comparable within an allelic series); in [9], 12 upbm affinity estimate (log intensity, higher = more binding, comparable within an allelic series); in test [10], 11.6 upbm affinity estimate (log intensity, higher = more binding, comparable within an allelic series); in test [11] it was 11.8 upbm affinity estimate (log intensity, higher = more binding, comparable within an allelic series); in [12], 11.5 upbm affinity estimate (log intensity, higher = more binding, comparable within an allelic series); in [13], 11.2 upbm affinity estimate (log intensity, higher = more binding, comparable within an allelic series).

GTCATAAA: the binding signal in [1] is 9.98 upbm affinity estimate (log intensity, higher = more binding, comparable within an allelic series); in test [2], 13.1 upbm affinity estimate (log intensity, higher = more binding, comparable within an allelic series); in [15] it was 12.9 upbm affinity estimate (log intensity, higher = more binding, comparable within an allelic series); in test [3] it was 12.5 upbm affinity estimate (log intensity, higher = more binding, comparable within an allelic series); in test [4], 13.1 upbm affinity estimate (log intensity, higher = more binding, comparable within an allelic series); in test [6], 10.9 upbm affinity estimate (log intensity, higher = more binding, comparable within an allelic series). Besides, the binding signal in [7] is 13.1 upbm affinity estimate (log intensity, higher = more binding, comparable within an allelic series); in test [9], 12.1 upbm affinity estimate (log intensity, higher = more binding, comparable within an allelic series); in test [10], 12.4 upbm affinity estimate (log intensity, higher = more binding, comparable within an allelic series); in test [11], 11.8 upbm affinity estimate (log intensity, higher = more binding, comparable within an allelic series); in test [12], 12.2 upbm affinity estimate (log intensity, higher = more binding, comparable within an allelic series); in [13], 11.2 upbm affinity estimate (log intensity, higher = more binding, comparable within an allelic series).

Turning to ACTATAAA, the binding signal in test [1] was 9.75 upbm affinity estimate (log intensity, higher = more binding, comparable within an allelic series); in test [2] it was 12.4 upbm affinity estimate (log intensity, higher = more binding, comparable within an allelic series); in test [15] it was 12.1 upbm affinity estimate (log intensity, higher = more binding, comparable within an allelic series); in [3] it was 11.7 upbm affinity estimate (log intensity, higher = more binding, comparable within an allelic series); in [4] it was 12.6 upbm affinity estimate (log intensity, higher = more binding, comparable within an allelic series); in test [6], 10.9 upbm affinity estimate (log intensity, higher = more binding, comparable within an allelic series). Further, the binding signal in test [7] is 12.5 upbm affinity estimate (log intensity, higher = more binding, comparable within an allelic series); in [9] it was 12 upbm affinity estimate (log intensity, higher = more binding, comparable within an allelic series); in [10], 11.4 upbm affinity estimate (log intensity, higher = more binding, comparable within an allelic series); in test [11] it was 11.8 upbm affinity estimate (log intensity, higher = more binding, comparable within an allelic series); in test [12], 11.4 upbm affinity estimate (log intensity, higher = more binding, comparable within an allelic series); in test [13], 11 upbm affinity estimate (log intensity, higher = more binding, comparable within an allelic series).

For the sequence CTCGTAAA, the binding signal in test [1] was 9.72 upbm affinity estimate (log intensity, higher = more binding, comparable within an allelic series); in test [2], 12.6 upbm affinity estimate (log intensity, higher = more binding, comparable within an allelic series); in [15], 12.6 upbm affinity estimate (log intensity, higher = more binding, comparable within an allelic series); in test [3], 12 upbm affinity estimate (log intensity, higher = more binding, comparable within an allelic series); in [4], 12.9 upbm affinity estimate (log intensity, higher = more binding, comparable within an allelic series); in [6], 11.3 upbm affinity estimate (log intensity, higher = more binding, comparable within an allelic series). The binding signal in test [7] is 12.7 upbm affinity estimate (log intensity, higher = more binding, comparable within an allelic series); in test [9], 12.7 upbm affinity estimate (log intensity, higher = more binding, comparable within an allelic series); in test [10] it was 11.9 upbm affinity estimate (log intensity, higher = more binding, comparable within an allelic series); in test [11] it was 12.6 upbm affinity estimate (log intensity, higher = more binding, comparable within an allelic series); in [12], 11.4 upbm affinity estimate (log intensity, higher = more binding, comparable within an allelic series); in test [13] it was 11.1 upbm affinity estimate (log intensity, higher = more binding, comparable within an allelic series).

As for CCTAGGGC, the binding signal is 8.55 upbm affinity estimate (log intensity, higher = more binding, comparable within an allelic series) in test [1]; 9.6 upbm affinity estimate (log intensity, higher = more binding, comparable within an allelic series) in test [2]; 6.96 upbm affinity estimate (log intensity, higher = more binding, comparable within an allelic series) in test [16]; 8.37 upbm affinity estimate (log intensity, higher = more binding, comparable within an allelic series) in [3]; 9.6 upbm affinity estimate (log intensity, higher = more binding, comparable within an allelic series) in test [4]; 9.53 upbm affinity estimate (log intensity, higher = more binding, comparable within an allelic series) in test [7]. In addition, the binding signal in [17] was 10.4 upbm affinity estimate (log intensity, higher = more binding, comparable within an allelic series); in test [12] it was 8.47 upbm affinity estimate (log intensity, higher = more binding, comparable within an allelic series); in test [13], 9.68 upbm affinity estimate (log intensity, higher = more binding, comparable within an allelic series); in test [18], 10.4 upbm affinity estimate (log intensity, higher = more binding, comparable within an allelic series); in test [19], 6.98 upbm affinity estimate (log intensity, higher = more binding, comparable within an allelic series).
